Screening results: PubChem BioAssay, National Center for Advancing Translational Sciences (NCATS)
Sampled rows, rich in hits. Any-hit rate of the full collection: about 8.3%.
Lassa entry inh – Lassa virus entry inhibition; Lassa virus pseudotype entry inhibition, cell reporter; Potency, µM (highest dose often 37.9 µM), inactives show at the highest dose activity change, negative = inhibition, actives largely listed as inhibitors; hit rate 1.2% among 300,000; calls by dose curve; tested in HEK293 cells; further: potency means the concentration at half of the fitted maximal effect; nearly all actives have a fitted effect of over 50% in size
FMDV antiviral – foot and mouth disease virus antiviral activity; hit rate 1.2% among 410,000; Potency, µM (doses to about 57.9 µM), inactives show at the top dose activity change, negative = inhibition, hits mostly inhibitors; FMDV antiviral cell-based qHTS; calls by dose curve; tested in HEK293T cells; further: read-out not given here; potency means the concentration at half of the fitted maximal effect; nearly all actives have a fitted effect of over 45% in size
MARV entry inh – Marburg virus entry inhibition. Potency, µM (doses to about 37.8 µM), inactives show at the top dose activity change, negative = inhibition, most hits filed as inhibitors. Marburg virus pseudotyped entry inhibition, cell reporter. hit rate 1.8% among 300,000. AID 540276; calls by dose curve; tested in HEK293 cells; further: potency means the concentration at half of the fitted maximal effect
HCV inhibitor – HCV inhibition. Huh7.5.1 HCVcc-Cre infection, luciferase reporter, 44 h. Potency, µM (series often up to 41.8 µM), for inactives: at the highest dose activity change, negative = inhibition, hits mostly inhibitors. hit rate 3.4% among 340,000. AID 651820; further: potency means the concentration at half of the fitted maximal effect
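Cells (1,000/well) were plated 4 h before compound, then infected with HCVcc-Cre virus (~0.5 moi). After 44 h further culture, infection was read as luciferase luminescence following a 15 min substrate incubation at room temperature.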
HCMV antiviral – human cytomegalovirus inhibition. HFF cells, HCMV-luciferase reporter, 72 h; active compounds read low. activity change, negative = inhibition, % at 57.5 µM. hit rate 4.5% among 410,000. AID 1259415; in the data active means activity change below about -60%; inconclusive means no clear call, values can overlap the other calls; inactive means above about -39%
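Cell-based, HFFs, 1000 cells/well, 16 h 37C; cpds in DMSO + HCMV-luc, MOI 1 PFU/cell; 72 h 37C; OneGlo luminescence after 5 min RT; norm. to buffer vs Salinomycin 10uM.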
Giardia FBPA inh – Giardia lamblia aldolase inhibition; A8B2U2; purified Giardia FBPA; Potency, µM (highest dose often 59.6 µM), for inactives: at the top dose activity, negative = inhibition, most hits filed as inhibitors; hit rate 0.71% among 290,000; AID 2451; further: potency means the concentration at half of the fitted maximal effect; nearly all actives have a fitted effect of over 55% in size
Target sequence (A8B2U2 whole entry, looked up): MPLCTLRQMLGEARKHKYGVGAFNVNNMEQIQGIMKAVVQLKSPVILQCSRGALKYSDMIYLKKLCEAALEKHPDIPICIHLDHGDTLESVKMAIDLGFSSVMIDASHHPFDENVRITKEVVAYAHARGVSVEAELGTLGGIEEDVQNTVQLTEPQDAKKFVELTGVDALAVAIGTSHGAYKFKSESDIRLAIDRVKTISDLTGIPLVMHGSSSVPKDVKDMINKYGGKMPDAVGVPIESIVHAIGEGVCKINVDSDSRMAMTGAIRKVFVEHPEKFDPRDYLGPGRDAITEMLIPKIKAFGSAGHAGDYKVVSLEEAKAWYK
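40 nM FBPA preincubated 10 min at RT with compound (up to 57.5 uM final), then substrate plus GAPDH/TPI/NAD/arsenate coupling and diaphorase/resazurin added. Fluorescence read after 20 min at RT, 525/598 nm.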
An asterisk follows results filed as active; u = inconclusive; x = no result given; [ ] = another dose, or the depositor's remark. Unless noted, the call rests on the fitted dose curve; in most records, active means well fitted curve in the direction sought with a large enough effect; inconclusive means small, poorly fitted or top-dose-only effect, or another doubt; inactive means no such curve, though single readings can be large; an effect the other way counts as inactive or inconclusive. On the % scale 0 is the no-effect control and ±100 the full control effect.

SMILES	Lassa entry inh	FMDV antiviral	MARV entry inh	HCV inhibitor	HCMV antiviral	Giardia FBPA inh
Cc1cc(C)n2nc(C(=O)NCc3ccccc3)nc2n1	-9%	-17%	34%	11%	-1	4%
Cc1ccc(CNc2ncnc3cc(Cl)ccc23)o1	0%	u	-7%	11µM*	12	0%
O=C(NCc1ccccc1Cl)C(=O)NCC(c1cccs1)S(=O)(=O)c1cccs1 (stereo not drawn)	u	-19%	x	x	-62*	x
CCOCCCn1c(=N)c(C(=O)NCc2cccnc2)cc2c(=O)n3ccccc3nc21	10%[46.1 µM]	-19%	u	x	-16	x
Cc1ccc(CNC(=O)Cn2c(SCC(=O)Nc3ccc(F)cc3)nc3ccccc32)cc1	u	-13%	x	x	-93*	x
C/C(=N\NC(=O)COc1ccc(C)cc1Br)c1cc([N+](=O)[O-])cs1	u	-10%	u	8.9µM*	-81*	2%
CN1C(=O)C(C2(O)C(=O)Nc3ccccc32)c2ccccc21 (stereo not drawn)	x	x	x	x	4	x
Cc1cc2c(nc1C)CCCCN2C[C@H](C)O/N=C\[C@@H](C)[C@H](OCc1ccccc1)C(C)C	x	x	x	x	x	-1%[12.9 µM]
COC(=O)/C=C1\Nc2ccc(Cl)cc2C(=O)NC1=O	x	x	x	x	18	x
COc1cccc(-c2cc(C(F)(F)F)n3ncc(C(=O)NCC4CCCO4)c3n2)c1 (stereo not drawn)	u	28µM*	u	u	-26	1%
c1cncc(-c2nc(NCc3ccc4c(c3)OCO4)c3ccccc3n2)c1	x	u	x	11µM*	0	-10%
C=C1CC(COc2cc(=O)oc3ccccc23)(c2ccccc2)OC1=O (stereo not drawn)	-19%	14µM*	u	u	216	x
CCn1c(-c2ccccc2Cl)nn(CC(=O)NCCc2ccccc2)c1=S	5%	-22%	-35%	-1%	-26	-1%
CC(=O)Oc1cc2c3c(c1)/C(=C1/SC(=S)NC1=O)C(=O)N3C(C)(C)C=C2C	x	u	x	13%	-66*	u
CCCCOc1ccc(C(=O)OC2CC(C)N(C)CC2C)cc1 (stereo not drawn)	3%	6%	u	4.5µM*	2	0%
COc1ccc(N2CCN(C(=O)COC(=O)CNC(=O)c3ccc(Cl)cc3Cl)CC2)cc1	7%	6%	27%	10%	-22	x
Cc1noc(/C=C/c2ccccc2F)c1S(=O)(=O)N1CCC(C(=O)N2CCOc3ccccc32)CC1	23%[46.1 µM]	-4%	x	x	-3	x
C=C(C)C(=O)/C=C/CCC/C=C/C(=O)OCC	x	x	7%[14.2 µM]	x	x	-1%
CCN(Cc1ccccc1)S(=O)(=O)c1cc(C(=O)NC2CCCCCC2)ccc1OC	u	8%	u	u	-32	-1%
Cc1cc(C)c(CN2CCN(CCCn3ccc(NC(=O)OCc4ccccc4)nc3=O)CC2)c(C)c1	x	u	x	7.9µM*	-27	x
Brc1ccc(-c2csc(N3CCOCC3)n2)cc1	x	36%	x	11µM*	7	-6%
CC1CCCN(S(=O)(=O)c2ccc3c(c2)CCN3C(=O)CCC(=O)O)C1 (stereo not drawn)	7%[46.1 µM]	7%	13%[46.1 µM]	x	13	x
CCC(C)(C)NC(=O)C(c1ccc(F)cc1)N(Cc1ccccc1)C(=O)c1cnccn1 (stereo not drawn)	9%[46.1 µM]	-5%	-22%	1.4µM*	u	3%
CCOC(=O)N1CCN(CC(O)COc2ccccc2C(C)C)CC1 (stereo not drawn)	8%	u	-11%	-2%	-13	-4%
Fc1ccccc1N1CCN(c2nnc(C(F)(F)F)c3nnn(Cc4ccccc4)c23)CC1	0%[46.1 µM]	0%	3%[46.1 µM]	x	-33	x
SMILES	Lassa entry inh	FMDV antiviral	MARV entry inh	HCV inhibitor	HCMV antiviral	Giardia FBPA inh
CCN(CC)S(=O)(=O)c1ccc(C(=O)NCC2CCCCC2)cc1	7.1µM*	-12%	0%[46.1 µM]	5%	-3	3%
Cc1cccc(NC(=O)c2cc3c(=O)n(Cc4ccco4)ccc3nc2C)c1	-16%[46.1 µM]	-15%	x	x	u	x
C#CC(=O)N(c1cccc(OC)c1)C(C(=O)NC1CCCC1)c1cccs1 (stereo not drawn)	u	x	2.9µM*	0.56µM*	-101*	-1%
COc1cc(NC(=O)CSc2ccc(-c3sc(-c4ccccc4)nc3C)nn2)cc(OC)c1	-21%[46.1 µM]	-8%	x	x	15	x
Oc1cc(-c2ccccc2)c2ccccc2c1	0%	5%	3%[46.1 µM]	u	-11	5.6µM*
CCCNC(=O)OC[C@H]1O[C@H](CCON=C2C[C@@H](O)[C@@H](O)[C@@H]3[C@H]4C(=O)N(CC)C(=O)[C@@H]4CC[C@H]23)C=C[C@H]1Oc1ccc(OC)cc1	x	x	0%[14.2 µM]	x	x	x
COc1ccc(Br)cc1CNC(=O)Cn1c(=O)c2cccn2c2ccc(F)cc21	0%[46.1 µM]	-22%	x	x	-28	x
CCOC(=O)C1(CCc2ccccc2)CCN(C2Cc3ccccc3C2)CC1	-12%	u	-20%[46.1 µM]	-27%	-4	-9%
COc1ncc2nc(CCc3ccccc3)c(=O)n(C3CC3)c2n1	x	11%	x	x	x	0%
Cc1csc(NC(=O)c2ccc(OCC3CCCO3)cc2)n1 (stereo not drawn)	3.5µM*	-68%	4.5µM*	11µM*	-13	-11%
Cc1ccc(Nc2nc(N)c([N+](=O)[O-])c(N3CCCC(C)C3)n2)cc1C (stereo not drawn)	-6%	u	2.2µM*	34%	-62*	-12%
COCCn1c(=O)c(-c2cn(C)c3ccccc23)nc2cnc(Oc3cccc(Cl)c3)nc21	x	-17%	x	x	x	3%
CCCCN1C(C(=O)c2ccccc2)=C(OC(C)=O)c2ccccc2S1(=O)=O	u	u	u	x	-108*	x
COc1ccc2c(c1)CCc1c(C(=O)NCc3ccc(Cl)cc3)noc1-2	-22%	12%	0%[46.1 µM]	5%	19	0%
COC(=O)C1=C(c2ccc(Cl)c(C(F)(F)F)c2)C[C@@H]2CC[C@H]1N2C(=O)N1CCC(O)(c2ccc(Cl)cc2)CC1	x	u	x	10µM*	5	x
CCCCCOc1ccccc1CN1C(=O)C(=O)c2cc(C)ccc21	-19%[46.1 µM]	0%	-26%[46.1 µM]	x	-93*	x
Cc1ccc(NC(=O)c2c(C)oc3ccc(O)c(CN4CCCCC4)c23)cc1	u	-15%	u	x	-65*	x
CCn1c(=O)c([N+](=O)[O-])c(Cl)c2ccccc21	u	22µM*	u	u	248	-3%
CN1C(=O)c2ccccc2Sc2ccc(NC(=O)Cc3c(F)cccc3Cl)cc21	u	-29%	x	x	-82*	x
CCOc1ccc(C(=O)Nc2cccc(C(=O)O)c2C)cc1Cl	9.2µM*	1.8µM*	5.8µM*	0%	u	29%
CCOc1ccc(NC(=O)C2(c3cccs3)CCOCC2)cc1	-18%[46.1 µM]	-5%	x	x	7	x
COc1ccc(-c2noc(CCCCC(=O)N3CCN(c4cc(C)ccc4C)CC3)n2)cc1	x	u	x	u	-96*	x
COc1ccc(Cn2c(CNC(=O)Cc3ccc(OC)c(OC)c3)nc3cccnc32)cc1	-29%[46.1 µM]	1%	x	x	2	x
Cc1cc(C(C)(C)C)oc1C(=O)N(CC(=O)NC1CCCC1)c1c(C)cccc1C	u	34%	10µM*	10µM*	-28	8%
Cc1ccnc(NC(=O)c2oc3ccccc3c2C)c1	3.5µM*	-40%	u	u	0	x
COCCn1c(CNC(=O)c2cccc(N(C)C)c2)nc2cccnc21	2%[46.1 µM]	20%	x	x	-14	x
